In PubChem BioAssay:
Activity calls are given as the source filed them.

Experiments:
[1] = tested on: PRMT1 (protein arginine N-methyltransferase 1); assay: PRMT1 binders on small-molecule microarrays, primary screen, biochemical, small-molecule microarray, 635 nm fluorescence (AID 1088); conditions: small-molecule microarray binding, higher = more signal;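 note: binding of Prmt1 protein to compounds spotted on small-molecule microarray slides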
[2] = yeast growth modulation, basal conditions, primary screen, YJM789 clinical isolate, OD600, 24 h (AID 1089);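 note: growth of clinical yeast isolate S. cerevisiae YJM 789 seeded 1000 cells per well; test concentration not given here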; conditions: S. cerevisiae YJM789 growth, higher = more signal, called active from +8 up or from −8 down
[3] = fission yeast growth modulation, primary screen, strain 972, OD600, 24 h, no modulator (AID 1090);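 note: basal condition with compound alone and no growth modifier present; test concentration not given here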; conditions: S. pombe 972 growth, higher = more signal, called active from +8 up or from −8 down
[4] = S. cerevisiae growth modulation with rapamycin, primary screen, strain BY4716, OD600, 96 h (AID 1091); conditions: higher = more signal, called active from +8 up or from −8 down; note: test concentration not given here
[5] = molecular target: Torsin-1A-interacting protein 2 (Homo sapiens) (UniProt Q8NFQ8); assay: LULL1 binders on small-molecule microarray, primary screen, cell lysate, human LULL1 lysate, 635/667 nm fluorescence (AID 1092); conditions: hLULL1 lysate binding, 635 nm fluorescence, higher = more signal;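 note: probe is lysate of COS7 cells overexpressing human LULL1; score merges per-feature 667 nm fluorescence with signal-to-noise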
[6] = E. coli growth modulation, two-sided OD650, primary screen, E. coli filamentation project, strain DRC41, 24 h (AID 1093); conditions: OD650, 24 h, higher = more signal, called active from +8 up or from −8 down;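 note: MC1000 strain lacking acrAB efflux and sulA so SOS filamentation is blocked; test concentration not given here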
[7] = small-molecule microarray binders of probe aLefty2, primary screen, biochemical, biotinylated probe, 635/667 nm fluorescence (AID 1094); conditions: higher = more signal;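 note: score merges spot fluorescence near 667 nm with spot signal-to-noise ratio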
[8] = tested on: Noggin (protein binding on small-molecule microarray); assay: Noggin binders on small-molecule microarray, primary screen, biochemical, 635/667 nm fluorescence (AID 1095); conditions: 635 nm fluorescence, higher = more signal;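 note: score merges 667 nm feature fluorescence with signal to noise over triplicate slides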
[9] = molecular target: Neurogenic locus notch homolog protein 3 (Homo sapiens) (UniProt Q9UM47); assay: NOTCH3 binders on small-molecule microarray, primary screen, biochemical, 635/667 nm fluorescence (AID 1096); conditions: NOTCH3 binding, 635 nm fluorescence, higher = more signal
[10] = small-molecule microarray binders of probe aEGFR, primary screen, biochemical, biotinylated probe, 635/667 nm fluorescence (AID 1097); conditions: higher = more signal;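 note: probe is a biotinylated anti-EGFR antibody binding compounds printed on slides; score combines fluorescence near 667 nm and signal to noise of each spot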

Neurogenic locus notch homolog protein 3 (Homo sapiens), sequence (Q9UM47 whole entry, looked up): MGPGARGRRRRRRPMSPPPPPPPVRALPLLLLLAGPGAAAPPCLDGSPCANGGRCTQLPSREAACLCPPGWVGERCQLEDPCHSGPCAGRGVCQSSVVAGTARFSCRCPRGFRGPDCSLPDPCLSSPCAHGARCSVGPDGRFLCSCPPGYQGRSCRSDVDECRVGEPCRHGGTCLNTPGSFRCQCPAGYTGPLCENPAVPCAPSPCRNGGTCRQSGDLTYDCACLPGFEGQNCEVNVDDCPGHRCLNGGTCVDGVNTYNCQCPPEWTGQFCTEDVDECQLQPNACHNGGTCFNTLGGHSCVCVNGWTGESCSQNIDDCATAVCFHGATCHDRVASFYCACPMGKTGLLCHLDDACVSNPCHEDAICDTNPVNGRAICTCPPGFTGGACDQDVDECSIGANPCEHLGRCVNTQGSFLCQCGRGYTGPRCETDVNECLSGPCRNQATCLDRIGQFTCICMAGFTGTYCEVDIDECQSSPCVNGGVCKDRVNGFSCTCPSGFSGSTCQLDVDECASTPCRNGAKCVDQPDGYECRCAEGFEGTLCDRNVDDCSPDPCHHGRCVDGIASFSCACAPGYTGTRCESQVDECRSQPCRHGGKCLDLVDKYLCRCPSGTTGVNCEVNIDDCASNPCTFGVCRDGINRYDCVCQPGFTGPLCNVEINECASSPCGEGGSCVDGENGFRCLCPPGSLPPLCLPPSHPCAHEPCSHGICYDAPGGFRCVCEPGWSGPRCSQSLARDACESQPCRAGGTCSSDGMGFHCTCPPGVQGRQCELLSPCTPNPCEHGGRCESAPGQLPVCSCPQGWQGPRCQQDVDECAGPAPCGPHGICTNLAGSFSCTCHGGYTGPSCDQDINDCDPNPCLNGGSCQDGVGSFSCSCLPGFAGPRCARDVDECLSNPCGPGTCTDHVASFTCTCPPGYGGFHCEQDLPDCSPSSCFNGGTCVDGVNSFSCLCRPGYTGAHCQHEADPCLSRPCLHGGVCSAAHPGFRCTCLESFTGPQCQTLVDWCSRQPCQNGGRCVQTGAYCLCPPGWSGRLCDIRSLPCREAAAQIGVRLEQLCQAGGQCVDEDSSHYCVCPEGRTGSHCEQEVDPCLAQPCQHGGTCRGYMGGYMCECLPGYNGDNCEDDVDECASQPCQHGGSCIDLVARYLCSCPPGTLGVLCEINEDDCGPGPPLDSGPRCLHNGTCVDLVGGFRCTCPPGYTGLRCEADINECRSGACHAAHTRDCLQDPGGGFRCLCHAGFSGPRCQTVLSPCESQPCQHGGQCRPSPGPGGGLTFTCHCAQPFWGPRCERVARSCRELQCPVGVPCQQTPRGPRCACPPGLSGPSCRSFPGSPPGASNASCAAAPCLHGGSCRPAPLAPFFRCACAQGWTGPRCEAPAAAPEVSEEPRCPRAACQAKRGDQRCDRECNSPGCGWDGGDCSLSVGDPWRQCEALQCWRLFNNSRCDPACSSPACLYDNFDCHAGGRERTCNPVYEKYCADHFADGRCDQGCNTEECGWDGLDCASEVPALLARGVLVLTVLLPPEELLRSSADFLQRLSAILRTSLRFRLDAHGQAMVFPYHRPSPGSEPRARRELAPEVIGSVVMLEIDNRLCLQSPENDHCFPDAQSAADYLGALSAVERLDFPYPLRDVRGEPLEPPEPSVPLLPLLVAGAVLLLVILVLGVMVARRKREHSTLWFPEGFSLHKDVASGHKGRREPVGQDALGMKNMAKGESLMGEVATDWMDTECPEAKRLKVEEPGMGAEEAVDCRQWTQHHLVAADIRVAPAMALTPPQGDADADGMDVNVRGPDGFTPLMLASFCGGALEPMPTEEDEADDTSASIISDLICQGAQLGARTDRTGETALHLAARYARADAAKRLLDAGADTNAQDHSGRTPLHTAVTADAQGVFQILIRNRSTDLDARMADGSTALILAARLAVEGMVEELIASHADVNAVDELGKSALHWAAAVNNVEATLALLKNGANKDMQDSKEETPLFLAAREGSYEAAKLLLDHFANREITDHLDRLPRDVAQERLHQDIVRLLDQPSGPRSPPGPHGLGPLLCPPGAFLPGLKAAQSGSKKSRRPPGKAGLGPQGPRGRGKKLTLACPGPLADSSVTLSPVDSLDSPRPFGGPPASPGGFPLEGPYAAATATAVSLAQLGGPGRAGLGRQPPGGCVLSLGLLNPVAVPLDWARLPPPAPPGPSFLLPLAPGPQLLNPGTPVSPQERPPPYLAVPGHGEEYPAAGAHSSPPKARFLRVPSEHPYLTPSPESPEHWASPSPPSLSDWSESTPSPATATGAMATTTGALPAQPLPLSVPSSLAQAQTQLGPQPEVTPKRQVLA
Torsin-1A-interacting protein 2 (Homo sapiens), sequence (Q8NFQ8 whole entry, looked up): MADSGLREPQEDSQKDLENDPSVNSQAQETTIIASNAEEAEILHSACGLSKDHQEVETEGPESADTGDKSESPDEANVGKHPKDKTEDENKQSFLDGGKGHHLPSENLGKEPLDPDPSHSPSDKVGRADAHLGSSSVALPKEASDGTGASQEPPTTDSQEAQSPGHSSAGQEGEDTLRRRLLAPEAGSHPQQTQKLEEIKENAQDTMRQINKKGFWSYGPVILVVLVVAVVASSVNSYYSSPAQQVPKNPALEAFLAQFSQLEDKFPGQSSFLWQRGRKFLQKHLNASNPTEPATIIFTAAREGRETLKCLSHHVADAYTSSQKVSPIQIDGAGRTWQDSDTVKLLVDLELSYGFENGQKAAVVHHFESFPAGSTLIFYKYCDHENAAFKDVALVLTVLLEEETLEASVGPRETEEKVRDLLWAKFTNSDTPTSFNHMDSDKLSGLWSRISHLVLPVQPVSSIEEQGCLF

Compound	composite z-score [1]	z-score [2]	z-score [3]	z-score [4]	composite z-score [5]	z-score [6]	composite z-score [7]	composite z-score [8]	composite z-score [9]	composite z-score [10]
COCCOC(=O)N1C(=O)[C@@]2(c3cc(C#CC4(O)CCCCCC4)ccc31)[C@H](C(=O)Nc1nc3ccccc3s1)[C@H]1C(=O)O[C@H](c3ccccc3)[C@H](c3ccccc3)N1[C@@H]2c1ccccc1OCCO	1.55	0.976 (inactive)	0.249 (inactive)	2.12 (inactive)	2.89	1.26 (inactive)	-0.0575	1.38	1.11	0.0857
CCOC(=O)C[C@H]1[C@H](OC(=O)c2ccc(-c3ccccc3)cc2)[C@@H](NC(=O)c2ccccc2)c2cc(OCCCO)ccc2N1C(=O)c1ccc2ccccc2n1	0.316	-1.04 (inactive)	0.0452 (inactive)	0.545 (inactive)	1.23	-0.751 (inactive)	0.0769	0.0388	0.742	-0.0031
C=CC[C@]1(C(=O)NCc2ccccc2)N=C(c2ccc(OCCCO)cc2)O[C@H]1c1ccccc1CN=[N+]=[N-]	1.35	-0.755 (inactive)	-0.175 (inactive)	1.54 (inactive)	2.87	-0.765 (inactive)	0.0634	0.853	1.06	0.107
CCN(CC)c1ccc(N2CC=CC34O[C@@H]5/C=C\CCC(C)OC(=O)C5[C@H]3C(=O)N(CCCCCO)[C@@H]4C2=O)cc1 (stereo not given in full)	-0.895	0.026 (inactive)	-1.42 (inactive)	-0.399 (inactive)	-1.3	-0.374 (inactive)	-0.283	-0.663	-0.134	-0.238
C=CCN(Cc1ccccc1)C(=O)C(c1cccs1)N(C(=O)/C=C\C(=O)O)c1ccc(CCOCCO)cc1 (stereo not given)	-0.133	-1.22 (inactive)	0.246 (inactive)	-0.391 (inactive)	-0.288	1.01 (inactive)	-0.209	-1.51	-1.36	-0.32
COc1ccccc1CN1C(=O)c2ccccc2[C@@H](C(=O)NCc2ccccc2)[C@@H]1c1ccc(CO)cc1	0.713	0.649 (inactive)	0.417 (inactive)	0.253 (inactive)	2.33	0.409 (inactive)	-0.26	0.286	0.271	-0.336
OCCCC1=CC(C2CC2)N(Cc2cccc(OC(F)(F)F)c2)CC1 (stereo not given)	0.352	-2.88 (inactive)	-2.33 (inactive)	-1.72 (inactive)	0.25	-0.454 (inactive)	-0.264	-0.177	-0.477	-0.157
Cc1ccc(S(=O)(=O)N2C[C@@H](C(=O)O)[C@H](Sc3ccccc3)C[C@H]2c2ccccc2)cc1	1.55	-0.552 (inactive)	0.972 (inactive)	-0.727 (inactive)	3.41	-0.385 (inactive)	0.237	0.228	0.988	0.0478
CCCCC(=C=CC[C@@H](O)c1ccc(CO)o1)CCO	0.954	1.46 (inactive)	-0.614 (inactive)	0.297 (inactive)	0.418	0.572 (inactive)	-0.13	0.436	0.0341	-0.071
O=C(NCc1ccccc1)[C@@H]1c2ccccc2C(=O)N(C2Cc3ccccc3C2)[C@H]1c1ccc(CO)cc1	1.56	0.106 (inactive)	0.287 (inactive)	0.644 (inactive)	2.03	-0.874 (inactive)	0.126	0.149	1.03	0.194
COCC(=C=CC[C@@H](O)c1ccc(OCCO)cc1)C[C@@H](O)c1ccccn1	0.37	-0.64 (inactive)	-1.13 (inactive)	-0.0669 (inactive)	0.608	-0.136 (inactive)	-0.0931	0.274	-0.0817	0.361
C[N+](C)(C)CCCC[C@@H]1NC(=O)[C@@H]2C[C@H](C(=O)NCCCCCCNC(=O)CS)[C@H](c3ccc(O)cc3)N2C1=O	0.567	0.562 (inactive)	-0.0042 (inactive)	0.525 (inactive)	0.479	-0.0327 (inactive)	-0.115	-0.533	-0.627	-0.225
C[N+](C)(C)CCCCCCNC(=O)[C@H]1C[C@H]2C(=O)N[C@@H](Cc3ccccc3)C(=O)N2[C@H]1c1cccc(OCCO)c1	1.15	-0.776 (inactive)	0.703 (inactive)	-0.282 (inactive)	3.05	-0.0145 (inactive)	0.0028	1.13	0.953	-0.0152
COc1ccc([Si](C)(C)[C@H]2[C@H](CCO)O[C@@]3(C(=O)N(Cc4ccccc4)c4ccc(N5CCCCC5=O)cc43)[C@@H]2C)cc1	1.56	0.296 (inactive)	-0.158 (inactive)	1.97 (inactive)	1.9	0.587 (inactive)	-0.17	1.23	0.932	-0.123
O=C(CS)NCCCCCNC(=O)[C@@H]1C[C@@H]2C(=O)NCC(=O)N2[C@@H]1c1ccc(O)cc1	1.08	0.118 (inactive)	-0.771 (inactive)	0.494 (inactive)	1.47	2.13 (inactive)	-0.124	0.362	0.179	-0.15
COc1ccc([Si](C)(C)[C@@H]2[C@@H](CCn3cc([C@H](O)c4ccccc4)nn3)O[C@]3(C(=O)N(Cc4cccc(N5CCC5=O)c4)c4ccccc43)[C@H]2C)cc1	-0.284	-0.442 (inactive)	1.23 (inactive)	2.14 (inactive)	0.167	-0.546 (inactive)	-0.0956	0.459	-0.468	-0.0267
CC(C)CN1C(=O)[C@@]2(c3ccc([N+](=O)[O-])cc3)CC(=O)N(C3CCCCC3)[C@@H]2c2ccc(CO)cc21	-1.13	0.0926 (inactive)	0.612 (inactive)	-1.78 (inactive)	-0.709	0.733 (inactive)	-0.113	-1.13	-0.626	-0.261
NC(=O)NCC#Cc1ccc2c(c1)[C@]1(C(=O)N2)[C@H](C(=O)O)[C@H]2C(=O)O[C@H](c3ccccc3)[C@H](c3ccccc3)N2[C@@H]1c1ccc(O)cc1	0.167	0.0288 (inactive)	-0.856 (inactive)	-0.483 (inactive)	0.68	-1.16 (inactive)	0.883	0.758	0.767	0.0156
C=CCNC(=O)[C@H]1[C@@H]2C(=O)O[C@@H](c3ccccc3)[C@@H](c3ccccc3)N2[C@@H](c2ccc(O)cc2)[C@]12C(=O)Nc1ccc(C#CCCO)cc12	0.586	1.35 (inactive)	1.84 (inactive)	1.13 (inactive)	1.97	0.515 (inactive)	-0.0915	-0.325	-0.356	-0.201
CO[C@H]1O[C@H](CO)[C@@H](OC(=O)Nc2cccc(F)c2)[C@H](OC(=O)Nc2ccccc2)[C@H]1OC(=O)Nc1ccccc1	1.54	1.63 (inactive)	1.1 (inactive)	5.68 (inactive)	3.37	-0.168 (inactive)	-0.0285	0.828	1.11	0.0778
CCOC(=O)C1=C[C@@H](C(C)C)N(S(=O)(=O)c2ccc(C)cc2)[C@H]1c1ccccc1F	1.58	-0.413 (inactive)	1.51 (inactive)	7.3 (inactive)	2.8	-0.816 (inactive)	0.142	0.351	1.06	0.0353
O=C1NC(=O)C2C1C=CC(C(O)c1ccc(I)cc1)N2Nc1ccccn1 (stereo not given)	0.321	-0.353 (inactive)	0.426 (inactive)	0.17 (inactive)	2.56	-0.956 (inactive)	-0.0328	0.143	0.15	-0.0947
CN1CCC(CCCO)=CC1c1cccs1 (stereo not given)	-0.0029	-1.69 (inactive)	-0.327 (inactive)	-0.489 (inactive)	-0.93	0.345 (inactive)	-0.166	0.0615	0.0121	-0.108
Cc1ccc(S[C@]2(C(=O)O)CC(=O)N(Cc3ccccc3C(F)(F)F)[C@@H]2c2ccc(CO)cc2I)cc1	0.471	-1.73 (inactive)	-2.36 (inactive)	0.695 (inactive)	1.65	-1.11 (inactive)	-0.205	-0.571	-1.02	-0.213
[N-]=[N+]=NCc1ccccc1[C@H]1OC(c2ccc(OCCCO)cc2)=N[C@@]1(Cc1ccccc1)C(=O)N1CCCCC1	1.55	-1.88 (inactive)	-0.575 (inactive)	1.32 (inactive)	3.33	1.56 (inactive)	0.0004	1.37	1.13	0.038
COc1ccc(NC(=O)O[C@H]2[C@H](OC(=O)c3cc4ccccc4[nH]3)[C@@H](OC(=O)c3cc4ccccc4[nH]3)[C@@H](OC)O[C@@H]2CO)cc1	0.496	-1.68 (inactive)	-0.519 (inactive)	0.611 (inactive)	1.54	0.593 (inactive)	-0.007	0.21	0.475	-0.0409
C#CCOc1ccc(C[C@@H](C(=O)OC)N(CC#C)[C@@H](/C=C/C2CC2)[C@H](O)Cc2ccccc2)cc1	-0.828	0.591 (inactive)	0.027 (inactive)	1.29 (inactive)	-0.361	-0.914 (inactive)	-0.0561	-0.446	-0.384	-0.312
[N-]=[N+]=NCc1ccccc1[C@@H]1OC(c2ccc(OCCCO)cc2)=N[C@]1(CCS(=O)(=O)c1ccccc1)C(=O)N1CCOCC1	1.54	-0.401 (inactive)	0.144 (inactive)	0.971 (inactive)	3.24	1.7 (inactive)	0.456	0.256	1.07	0.256
C#CCN(C/C=C/c1ccccc1)[C@H](CO)c1ccccc1	-0.019	-3.99 (inactive)	-21.4 (active)	-1.64 (inactive)	0.0638	0.408 (inactive)	-0.319	1.12	0.39	-0.215
